In the GenesisPotency data set:
The campaign covered roughly 290,000 compounds. About 3,000 (1%) were called active. No stated cut-off is given here; in the data, active means inhibition mostly above about 36% (no sharp cut-off); inactive means mostly below about 34%. The sample as a whole holds a higher share of actives than the screen did.

target: T1, Nucleotide-binding oligomerization domain-containing protein 1, Homo sapiens (UniProt Q9Y239); assay: inhibition of NOD1-driven NF-kB reporter – cell-based, luminescence, uHTS, primary screen (AID 1578)
T1 sequence (whole entry): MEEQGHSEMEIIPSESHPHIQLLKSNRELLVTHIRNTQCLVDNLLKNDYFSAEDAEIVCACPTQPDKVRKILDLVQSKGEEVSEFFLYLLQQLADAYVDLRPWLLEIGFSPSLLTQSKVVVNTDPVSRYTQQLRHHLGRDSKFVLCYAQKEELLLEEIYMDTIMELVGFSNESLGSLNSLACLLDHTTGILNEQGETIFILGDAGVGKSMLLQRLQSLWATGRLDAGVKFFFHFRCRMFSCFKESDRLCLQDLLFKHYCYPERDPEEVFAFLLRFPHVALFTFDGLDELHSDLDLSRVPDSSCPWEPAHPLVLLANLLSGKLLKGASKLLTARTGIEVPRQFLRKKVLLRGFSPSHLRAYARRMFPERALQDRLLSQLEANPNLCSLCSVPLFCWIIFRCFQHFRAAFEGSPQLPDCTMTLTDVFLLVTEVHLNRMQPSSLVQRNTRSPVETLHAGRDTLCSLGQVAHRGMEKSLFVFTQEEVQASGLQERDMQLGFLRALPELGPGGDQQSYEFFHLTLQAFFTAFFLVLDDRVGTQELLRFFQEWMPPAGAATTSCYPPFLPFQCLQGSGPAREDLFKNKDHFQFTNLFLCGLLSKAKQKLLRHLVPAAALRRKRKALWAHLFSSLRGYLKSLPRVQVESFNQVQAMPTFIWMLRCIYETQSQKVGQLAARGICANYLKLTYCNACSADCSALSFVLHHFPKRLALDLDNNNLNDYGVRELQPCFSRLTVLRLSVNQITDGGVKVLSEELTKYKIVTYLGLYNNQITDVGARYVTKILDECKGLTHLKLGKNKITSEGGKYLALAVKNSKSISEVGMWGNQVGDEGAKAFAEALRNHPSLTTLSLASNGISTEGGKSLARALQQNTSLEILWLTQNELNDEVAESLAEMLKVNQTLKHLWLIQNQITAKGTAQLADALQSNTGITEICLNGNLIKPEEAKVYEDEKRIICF

outcome, active:
Br.CCCCCCCCn1c2c(c(=N)c3ccccc31)CCC2
CCOc1ccccc1CNC(=O)Cn1nc(C)c2c(C)n(-c3ccc(C)cc3)nc2c1=O
Cc1ccc(NC(=O)c2ccccc2NS(=O)(=O)c2ccc(F)cc2)cc1S(=O)(=O)N1CCCCC1
Cc1ccc(C)c(N2CCN(C(=O)CCCCCn3c(=S)[nH]c4ccc(N5CCOCC5)cc4c3=O)CC2)c1
CS(=O)(=O)Nc1ccccc1C(=O)Nc1cc(Cl)cc(Cl)c1
O=C(NC1CCCCC1)c1sc(=S)n2c1[nH]c(=O)c1ccccc12
COc1cc(C(=O)N/N=C(\c2ccccc2)c2ccccn2)cc(OC)c1OC
O=C(O)c1c(NC(=O)c2cccc3ccccc23)sc2c1CCC2
Cc1ccc(C(=O)Nc2ccccc2-c2ccccc2)cc1[N+](=O)[O-]
COc1ccc(C(=O)Nc2ccccc2C(=O)N/N=C/c2ccccn2)cc1OC
Cc1ccc(NC(=O)c2ccccc2NS(=O)(=O)c2ccc(Cl)s2)cc1
O=c1c2c(nc3c(-c4cccc(Br)c4)c[nH]n13)CCCC2
O=C(CN1C(=O)c2ccccc2S1(=O)=O)c1ccc2c(c1)OCCO2
CC(/C=C1\SC(=O)N(CCCC(=O)O)C1=O)=C\c1ccccc1
Br.O=[N+]([O-])c1ccc(N/N=C/c2sc(N3CCOCC3)nc2-c2ccccc2)c(S(=O)(=O)Nc2ccc(Cl)cc2)c1
O=c1c(Cl)c(Cl)cnn1Cc1nnc(-c2ccccc2Br)o1
O=C(NC(=C(Cl)Cl)S(=O)(=O)c1ccc(Cl)cc1)c1ccccc1
Cc1ccc(S(=O)(=O)Nc2cccc3cccnc23)c([N+](=O)[O-])c1
O=C(NCC1CCN(Cc2ccc(Cl)cc2)CC1)C1CCCN(c2ncnc3c2nc2n3CCCCC2)C1 (configuration not stated)
C(=N\Nc1nc(-c2ccccn2)nc2ccccc12)/c1ccccc1
CN(Cc1ccccc1)C1=CC(=[N+]2CCCCC2)CC(C)(C)C1.[I-]
COc1cc(OC)cc(-c2cc3nc(C)c(CCC(=O)O)c(C)n3n2)c1
Cc1cccc(CSc2cccc3cccnc23)c1
COc1cc(OC)cc(-c2nnc(NC(=O)c3ccc4c(c3)OCCO4)o2)c1
COc1ccc(CCNc2ncnc3c2oc2ccccc23)cc1OC.Cl
O=C(Nc1nnc(-c2ccc3c(c2)CCCC3)o1)c1ccccc1Cl
COc1cccc(N2CCN(c3ncnc4c3[nH]c3ccc(F)cc34)CC2C)c1 (configuration not stated)
CC1CCC/C=C/C(=O)c2c(O)cc(O)cc2CC(=O)O1 (configuration not stated)
CC(=O)c1c(C)[nH]c(C(=O)COC(=O)c2cccc(S(=O)(=O)N(C)c3ccccc3)c2)c1C
COc1ccc(-c2cc(C(F)(F)F)nc(S(C)(=O)=O)n2)cc1OC
COCCOC(=O)c1[nH]c2c(c1C)C(=O)CC(c1cc(OC)c(OC)c(OC)c1)C2 (configuration not stated)
NC(=O)c1sc2nc3c(c(-c4cccs4)c2c1N)CCCCC3
O=S1(=O)C=C(Sc2nc3ccccc3s2)c2ccccc21
COC(=O)Cc1[nH]n(-c2nc3ccccc3s2)c(=O)c1C(C)=Nc1ccc(C)cc1
CCOc1ccc(Nc2nc(N)nc(CCl)n2)cc1
O=C(Nc1ccc(S(=O)(=O)Nc2ccc(F)cc2)cc1)c1ccc(CN2CCOCC2)cc1
CN(C)CC(CCC(CN(C)C)C(=O)c1ccccc1)C(=O)c1ccccc1.Cl (configuration not stated)
COc1ccc2[nH]cc(C(=O)CCl)c2c1
CC(/C=C/c1ccccc1)=N/NC(=O)c1cc([N+](=O)[O-])cc([N+](=O)[O-])c1
Cc1ccc(NC(=S)N/N=C/c2ccc([N+](=O)[O-])s2)cc1
Cc1cccc(/C=N/NC(=O)c2cccc([N+](=O)[O-])c2)n1
CCOC(=O)/C=C/S(=O)(=O)c1ccc(NC(C)=O)cc1
O=C(Sc1cccc2cccnc12)c1ccccc1Br
Cc1ccc(CS(=O)(=O)c2ncc(Cl)c(C(=O)Nc3nnc(C(C)C)s3)n2)cc1
Cc1ccccc1-c1cc(C(=O)Nc2sc(C(=O)OC(C)C)c(C)c2C#N)c2ccccc2n1
COC(=O)c1cccc2c1-c1ccccc1/C2=N/O
COc1ccc(CCNc2ncnc3cc(OC)c(OC)cc23)cc1OC
